# Assay results published in PubChem BioAssay (NCATS).
# Values joined by “and” are separate entries in the source; they are usually repeats but may differ in a detail not shown here. Identical values can stand only once. Results filed as inconclusive are left out. Unmarked numbers belong to inactive results. Active and inactive are the calls of the source. Calls follow the shape of the dose curve; as a rule, active = well fitted curve in the direction sought with a large enough effect; inconclusive = small, poorly fitted or top-dose-only effect, or another doubt; inactive = no such curve, though single readings can be large; an effect the other way counts as inactive or inconclusive.
# How the values were obtained:
# [1] = Viability qHTS for spleen associated tyrosine kinase inhibitor (SYKi) naive MV4-11 cells (AID 1963823); also: nearly all actives have a fitted effect of over 40% in size
# Outline: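 Read-out: CellTiter-Glo luminescence. Exposure: 72 hr, 37 C, 5% CO2, 95% humidity. Cells: MV4-11 without SYK inhibitor history, 500/well, qHTS format.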
# [2] = Viability qHTS for spleen associated tyrosine kinase inhibitor (SYKi) drug resistant MV4-11 cells (AID 1963824); also: nearly all actives have a fitted effect of over 35% in size
# Outline: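 SYK inhibitor-resistant MV4-11 AML cells, 500 per well, added to predispensed compounds and incubated 72 hr at 37 C, 5% CO2. Viability measured by CellTiter-Glo luminescence after 10 min at room temperature.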
# [3] = Quantitative highthroughput screen to assess conditional lethalithy of P12 Ichikawa cells grown in Human Plasma-Like Medium with dialyzed fetal bovine serum (HPLM+ds) (AID 1963879); conditions: Potency: viability; also: nearly all actives have a fitted effect of over 35% in size; as to Viability: series mostly up to about 46 µM
# Outline: (§1)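 Each medium arm—HPLM with 10% dialyzed FBS, or RPMI1640 with 5 mM glucose and 10% untreated or dialyzed FBS—was screened against an 11-point, 3-fold compound titration for 48 h at 37 °C, with CellTiter-Glo luminescence as endpoint.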
# [4] = Quantitative highthroughput screen to assess conditional lethalithy of P12 Ichikawa cells grown in RPMI1640 with dialyzed fetal bovine serum (RPMI+ds) (AID 1963880); conditions: Potency: P12-Ichikawa viability; also: nearly all actives have a fitted effect of over 35% in size;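 as to Viability: 100% = DMSO wells and 0% = empty wells on each plate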
# Outline: as §1
# [5] = Quantitative highthroughput screen to assess conditional lethalithy of P12 Ichikawa cells grown in RPMI1640 with untreated serum (RPMI+s) (AID 1963881); conditions: Potency: viability; also: nearly all actives have a fitted effect of over 35% in size;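 as to Viability: series mostly up to about 46 µM; 100% = DMSO wells and 0% = empty wells without cells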
# Outline: as §1
# [6] = Quantitative highthroughput screen to assess conditional lethalithy of SEM cells grown in Human Plasma-Like Medium with dialyzed fetal bovine serum (HPLM+ds) (AID 1963882); also: nearly all actives have a fitted effect of over 35% in size; as to Viability: series mostly up to about 46 µM
# Outline: as §1
# [7] = Quantitative highthroughput screen to assess conditional lethalithy of SEM cells grown in RPMI1640 with unreated serum (RPMI+s) (AID 1963883); also: nearly all actives have a fitted effect of over 35% in size;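 as to Viability: 100% = DMSO wells and 0% = empty wells without cells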
# Outline: as §1
# [8] = Quantitative highthroughput screen to assess conditional lethalithy of SEM cells grown in RPMI1640 with dialyzed fetal bovine serum (RPMI+ds) (AID 1963884); also: nearly all actives have a fitted effect of over 35% in size;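 as to Viability: series mostly up to about 46 µM; 100% = DMSO control wells and 0% = empty wells without cells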
# Outline: as §1
# [9] = Cellular viability qHTS for adrenocortical cancer (ACC) cell line NCI-H295R (AID 1963990); also: nearly all actives have a fitted effect of over 60% in size
# Outline: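 Readout: CellTiter-Glo luminescence, 20 min RT. Exposure: 48 h, 37C/5% CO2. Cells: NCI-H295R, ITS-DMEM serum-free. Range: up to 46 uM. Analysis: 4PL fit, IC50 plus efficacy.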
# [10] = Cellular viability qHTS for adrenocortical cancer (ACC) cell line SW-13 (AID 1963989); conditions: SW-13 ACC cells viability, CellTiter-Glo, 48 h; activity (max response): hits give low values; also: nearly all actives have a fitted effect of over 65% in size;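 as to activity (max response): cells grown in serum-free medium with ITS supplement; % is scaled to controls: 0 for no effect and ±100 for the full control effect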
# Outline: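 Compound titrations (up to 46 uM final, in DMSO) were applied to SW-13 cells for 48 h at 37C/5% CO2. Reading used CellTiter-Glo after 20 min at room temperature; fitted curves yielded IC50 and efficacy.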
# Potency is read from the fitted curve at half-maximal effect.
SMILES,Potency [1],Potency [2],Potency [3],Potency [4],Potency [5],Potency [6],Potency [7],Potency [8],Potency [9],Potency [10],activity (max response) [10]
Cc1ccccc1N1C(=O)c2cc(S(N)(=O)=O)c(Cl)cc2NC1C (stereo not given),inactive,inactive,inactive,inactive,inactive,inactive,inactive,inactive,inactive,–,–
C[C@@H](Oc1cc(-n2cnc3ccc(CN4CCN(C)CC4)cc32)sc1C(N)=O)c1ccccc1C(F)(F)F,0.0209 µM (active),10.5 nM (active),0.0296 µM (active),0.0332 µM (active),0.0332 µM (active),–,0.0332 µM (active),–,–,50.1 nM (active),–
COC1=C(OC)C(=O)C(CCCCCCCCCCO)=C(C)C1=O,10.6 µM (active),10.6 µM (active) and 13.2 µM (active),inactive,–,–,inactive,inactive,–,2.91 µM (active) and 5.01 µM (active),4.11 µM (active) and 25.1 µM (active),–
CC1=C(C(=O)Nc2cc3cn[nH]c3cc2F)C(c2ccc(Cl)cc2F)N=C(c2ccnc(Cl)c2)N1 (stereo not given),4.61 µM (active),4.61 µM (active) and 5.9 µM (active),20.9 µM (active),20.9 µM (active),18.7 µM (active),16.6 µM (active),–,16.6 µM (active),25.1 µM (active),–,–
CO[C@@H]1[C@@H](OC(N)=O)[C@@H](O)[C@H](Oc2ccc3c(O)c(NC(=O)c4ccc(O)c(CC=C(C)C)c4)c(=O)oc3c2C)OC1(C)C,inactive,inactive,inactive,inactive,inactive,inactive,inactive,inactive,inactive,–,15.7% and -3.94%
C[C@@]1(C(=O)Nc2ccc(F)nc2)CCCN1c1nc(Nc2cc(C3CC3)[nH]n2)c2cccn2n1,1.46 µM (active),1840 nM (active),2.96 µM (active),–,2.96 µM (active),4.18 µM (active),–,3.32 µM (active),0.199 µM (active),–,–
CNC(=O)c1ccccc1Nc1nc(Nc2ccc(N3CCOCC3)cc2OC)ncc1Cl,184 nM (active) and 132 nM (active),326 nM (active) and 296 nM (active),8.33 µM (active),–,6.62 µM (active),2.09 µM (active),1.87 µM (active),–,–,5620 nM (active),–
